# Only some compounds are listed: those with a hit (about 3.4% of all), similar ones and a draw of the others.
# hcDAF-12 act – activators of H. contortus DAF-12 nuclear receptor; HEK293 hcDAF-12 lit1-tk-luc reporter, luminescence; 0% DMSO, 100% Δ7-dafachronic acid; activation, % at 6.8 µM; 1.4% of 370,000 active;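 active = activation above the mean of all tested compounds plus 3 SD, cut at about 5.5% in these data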;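 also: 100% = response to 3 µM Δ7-dafachronic acid high control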
# NF-kB neuron act – raises NF-kB expression in human neuronal cells. AID 1239. 1.6% of 190,000 active. NF-kB reporter expression; hits give high values. fold change at 12.5 µM; in the data active = fold change above about 3.3
# APP 5'UTR act – activates APP 5'UTR luciferase reporter; SH-SY5Y APP 5'UTR luciferase reporter, luminescence; zero percent = DMSO vehicle wells; AID 1276; 1% of 190,000 active; activation, % at 2 µM;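 active = activation above a set limit, based on mean plus 3 SD of controls, cut at about 140% in these data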
# hgDAF12 agonist – activates the H. glycines DAF-12 receptor ligand-binding domain. HEK293 GAL4-hgDAF12 UAS-luciferase reporter, agonist luminescence; normalized to butyrate control. activation, % at 6.8 µM. 1.8% of 370,000 active;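 active = activation above a cutoff set at the mean of all screened compounds plus 3 SD, cut at about 10% in these data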;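 also: 0% = DMSO wells and 100% = sodium butyrate wells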
# ssDAF12 agonist – S. stercoralis DAF-12 activation, primary screen | HEK293 ssDAF-12/GRIP1 lit1-tk-luc reporter, luminescence; % of 3 µM dafachronic acid response | activation, % at 6.8 µM | 1% of 370,000 active | AID 652126;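 active = activation above the mean over all tested compounds plus 3 SD, cut at about 0.9% in these data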;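 also: 0% = DMSO-only wells and 100% = 3 µM delta7-dafachronic acid wells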
# * marks the source's active call; other numbers are inactive results; / = not tested or not shown.
SMILES,hcDAF-12 act,NF-kB neuron act,APP 5'UTR act,hgDAF12 agonist,ssDAF12 agonist
O=C(CNC(=O)c1cccc(S(=O)(=O)N2CCc3ccccc32)c1)Nc1ccccc1Br,-2,/,/,-7,1.2*
CN1CCC(Oc2ccc(Sc3ccccc3)cc2)CC1,6,1.2,68,11*,-1
CCC(=O)Nc1ccc(S(=O)(=O)Nc2ccccn2)cc1,5,1,-7,2,1.4*
C=CCN1[C@H](C#N)[C@@H](c2ccc(C#Cc3ccccc3OC)cc2)[C@H]1CO,-5,/,/,-3,-2
CCOC(=O)c1ccc2nc(Nc3nc4ccc(F)cc4s3)sc2c1,-1,0.77,-7,-10,-2
COc1ccc(OC)c(NC(=O)Nc2ccc3c(c2)CCC3)c1,-3,/,/,1,0
O=C(NC1=NCCS1)Nc1ccccc1,3,2.5,53,11*,0
COc1ccc(-c2nc3c([nH]2)c(=O)n(C)c(=O)n3C)c(OC)c1,3,1.1,-2,3,1.1*
O=C(O)c1cccc([N+](=O)[O-])c1C(=O)Nc1ccc2ccccc2c1,6.5*,/,/,4,1.8*
Cc1ccc(Cn2cccc(-c3nc4ccccc4s3)c2=O)cc1,2,2.6,31,8,0
COc1ccccc1N1CCN(/N=C/c2cccc(O)c2)CC1,4,2.7,13,12*,0
CN(C)c1ccc(C(CN)c2c[nH]c3ccccc23)cc1 (centres undefined),5,0.87,39,4,0
C=CCN(CC#Cc1ccc(C)cc1)Cc1ccc(OC)cc1OC,1,/,/,0,-1
Cc1ccccc1NC(=O)N(C)[C@H]1C[C@H]2c3[nH]c4c(-c5ccccc5)cccc4c3CCN2C(=O)[C@H]1[C@H](C)O,0,/,/,2,0
O=C(Cn1nnc2ccccc21)NCc1ccccc1,3,2.4,59,11*,-1
Cc1csc(SC(C)C(=O)NCC2CCCCC2)n1 (centres undefined),1,1.5,0,-1,1.0*
CS(=O)(=O)Cc1nc2ccccc2oc1=O,1,4.7*,-12,-4,-1
O=C(Nc1ccccc1Cl)C1CC(=O)N(c2ccccc2)C1 (centres undefined),-1,/,/,3,1.3*
Cc1cc(C)cc(NC(=O)N2CCN(Cc3nc4ccccc4c(=O)[nH]3)CC2)c1,0,/,/,-2,-1
CC(C)c1ccc(N=C2NN=C(c3cccs3)CS2)cc1,2,1.1,169*,6,0
COc1ccc2nc(NC(=O)c3ccco3)sc2c1,4,/,/,6,-1
Cc1cc(C)cc(N(CC(=O)NC2CCC(C)CC2)S(=O)(=O)c2ccc(Cl)s2)c1 (centres undefined),-2,/,/,6,0
O=C(NCCc1c[nH]c2ccccc12)OCc1cn(Cc2ccccc2F)nn1,0,/,/,-2,-2
Cc1ccc2nc(-c3cccc(Br)c3)c(CC3CCCCC3)n2c1,5,/,/,13*,0
CC(CN1CCCCC1)C(=O)NN (centres undefined),-1,1.2,19,-1,-1
SMILES,hcDAF-12 act,NF-kB neuron act,APP 5'UTR act,hgDAF12 agonist,ssDAF12 agonist
CC1(NC(=O)c2ccc(C#Cc3cccc(F)c3)cn2)COC1,-3,/,/,2,-1
Cc1ccc(Nc2ncc3c(n2)CC(C)(C)CC3=O)cc1,3,5.2*,158*,13*,0
C[C@H]1[C@@H](NC(=O)C2CCCCC2)CC[C@@]23CCCN2C(=O)CCC[C@@H]13,-1,/,/,-1,-2
O=C(/C=C/c1cccc([N+](=O)[O-])c1)N1CCN(C(=O)c2ccco2)CC1,-1,1.2,-2,1,-2
Brc1cccc(Cn2ccc3ccc(-c4ccc5ccn(Cc6cccc(Br)c6)c5c4)cc32)c1,1,/,/,3,-1
COC(=O)[C@]12C[C@H](CC(=O)NCc3ccc(C)o3)C(=O)N(Cc3ccc4c(c3)OCO4)C1=C[C@H](C(C)C)O[C@@H]2C1CC1,-2,/,/,-2,-2
COc1ccccc1-n1nnnc1SCc1ccccc1,-1,0.92,10,2,-1
COc1cc2c(cc1NC(=O)CSc1ccccn1)oc1ccccc12,6.5*,1.1,22,4,0
CC(NC(=O)COC(=O)CNC(=O)C1CCCCC1)c1ccccc1 (centres undefined),-1,/,/,-1,-1
Cc1[nH]n(-c2ccccc2)c(=O)c1C(c1cccc([N+](=O)[O-])c1)c1c(C)[nH]n(-c2ccccc2)c1=O,6.7*,0.92,-1,3,1
Cc1ccc(C)c(NC(=S)Nc2ncccc2C)c1,2,1.7,36,12*,0

# Compound activity: PubChem BioAssay, several laboratories
